# Experimental data published in PubChem BioAssay (EPA / NIEHS).
# Inconclusive results are not listed. The source made the active and inactive calls. How the source made its calls, unless noted: active means hit-call score of the fitted dose curve at least 0.9, where 1 is the maximum; inactive means score below 0.9.
# How the values were obtained:
# [1] = target: Paired box protein Pax-6 (Homo sapiens) (UniProt P26367); assay: ATG_Pax6_CIS: Attagene CIS-FACTORIAL HepG2 Assay for human Paired Box 6 (PAX6) (AID 2282956); conditions: HepG2 CIS-FACTORIAL PAX6 reporter transcription, RNA readout; actives raise or lower the signal
# Paired box protein Pax-6 (Homo sapiens), sequence (P26367 whole entry, looked up): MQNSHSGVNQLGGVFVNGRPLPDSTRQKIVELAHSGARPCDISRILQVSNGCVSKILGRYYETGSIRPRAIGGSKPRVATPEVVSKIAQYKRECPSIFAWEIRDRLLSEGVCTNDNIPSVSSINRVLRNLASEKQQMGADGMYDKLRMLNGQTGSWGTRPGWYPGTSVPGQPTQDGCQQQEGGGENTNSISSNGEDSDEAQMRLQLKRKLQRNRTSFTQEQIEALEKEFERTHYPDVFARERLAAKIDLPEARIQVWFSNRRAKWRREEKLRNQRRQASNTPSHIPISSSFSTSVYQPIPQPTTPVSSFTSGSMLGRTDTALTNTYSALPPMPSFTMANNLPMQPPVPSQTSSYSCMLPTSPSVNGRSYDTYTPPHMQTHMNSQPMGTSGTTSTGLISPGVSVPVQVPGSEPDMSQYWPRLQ
# Method in brief: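 Readout: reporter transcript fluorescence after RT-PCR and capillary electrophoresis. Cells: HepG2, transiently transfected with cis-regulated MRTUs. Exposure 24 h. Gain or loss of signal fitted bidirectionally relative to DMSO.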
# [2] = ATG_PXRE_CIS: Attagene CIS-FACTORIAL HepG2 Assay for human Pregnane X Receptor Element (PXRE) (AID 2282957); conditions: HepG2 Attagene CIS-FACTORIAL PXRE reporter, mRNA; actives raise or lower the signal
# Method in brief: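 Endogenous transcription factor activity in HepG2 was gauged through induction of reporter mRNA driven by a cis-regulating promoter element, sampled 24 h post-treatment. Activity was fitted in both directions against DMSO negative control.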
# [3] = ATG_Sox_CIS: Attagene CIS-FACTORIAL HepG2 Assay for human SRY-box transcription factor (SOX) (AID 2282960); conditions: HepG2 Attagene cis-factorial SOX reporter, mRNA; actives raise or lower the signal
# Method in brief: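 HepG2 cells transiently transfected with multiple cis-regulated reporter units, then dosed for 24 h. Reporter mRNA quantified by RT-PCR, fluorescent labelling, HpaI digestion and capillary electrophoresis; bidirectional fit versus DMSO.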
# [4] = target: Transcription factor Sp1 (Homo sapiens) (UniProt P08047); assay: ATG_Sp1_CIS: Attagene CIS-FACTORIAL HepG2 Assay for human Specificity Protein 1 (Sp1) (AID 2282961); conditions: HepG2 Sp1 cis-reporter transcription, actives raise or lower the signal
# Transcription factor Sp1 (Homo sapiens), sequence (P08047 whole entry, looked up): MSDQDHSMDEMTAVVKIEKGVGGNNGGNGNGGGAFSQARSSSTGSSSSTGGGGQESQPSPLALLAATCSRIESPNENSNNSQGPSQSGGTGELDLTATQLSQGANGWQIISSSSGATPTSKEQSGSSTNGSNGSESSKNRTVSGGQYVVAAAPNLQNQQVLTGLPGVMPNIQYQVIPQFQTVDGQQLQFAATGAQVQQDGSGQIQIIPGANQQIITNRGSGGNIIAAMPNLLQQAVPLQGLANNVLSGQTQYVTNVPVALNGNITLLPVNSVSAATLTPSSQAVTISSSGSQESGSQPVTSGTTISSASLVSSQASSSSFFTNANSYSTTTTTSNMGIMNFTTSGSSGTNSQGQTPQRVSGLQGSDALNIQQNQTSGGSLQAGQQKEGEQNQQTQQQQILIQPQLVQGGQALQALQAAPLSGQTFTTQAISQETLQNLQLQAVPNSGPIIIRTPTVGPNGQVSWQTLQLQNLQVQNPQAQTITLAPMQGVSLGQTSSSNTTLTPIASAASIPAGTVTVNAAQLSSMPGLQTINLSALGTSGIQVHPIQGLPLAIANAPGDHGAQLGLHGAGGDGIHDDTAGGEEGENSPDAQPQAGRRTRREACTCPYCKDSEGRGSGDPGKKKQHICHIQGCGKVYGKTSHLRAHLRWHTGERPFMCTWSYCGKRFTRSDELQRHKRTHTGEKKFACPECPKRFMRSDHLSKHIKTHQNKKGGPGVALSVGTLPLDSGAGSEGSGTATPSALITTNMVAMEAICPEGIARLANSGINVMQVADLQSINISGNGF
# Method in brief: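 HepG2 cells transiently transfected with multiplexed cis-regulated reporter constructs, chemical exposure 24 h. Reporter mRNA quantified by RT-PCR with capillary electrophoresis; bidirectional fit relative to DMSO.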
# [5] = ATG_SREBP_CIS: Attagene CIS-FACTORIAL HepG2 Assay for human Sterol Regulatory Element Binding (SREBP) (AID 2282962); conditions: HepG2 Attagene cis-factorial SREBP reporter, mRNA; actives raise or lower the signal
# Method in brief: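 Readout: fluorescent reporter-transcript peaks resolved by capillary electrophoresis after RT-PCR. Cells were human HepG2 carrying transfected cis-promoter reporter constructs, dosed for 24 h. Gain or loss of signal was fitted against DMSO controls.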
# [6] = target: Signal transducer and activator of transcription 3 (Homo sapiens) (UniProt P40763); assay: ATG_STAT3_CIS: Attagene CIS-FACTORIAL HepG2 Assay for human Signal Transducer and Activator of Transcription 3 (STAT3) (AID 2282963); conditions: HepG2, Attagene cis-factorial STAT3 reporter transcription; actives raise or lower the signal
# Signal transducer and activator of transcription 3 (Homo sapiens), sequence (P40763 whole entry, looked up): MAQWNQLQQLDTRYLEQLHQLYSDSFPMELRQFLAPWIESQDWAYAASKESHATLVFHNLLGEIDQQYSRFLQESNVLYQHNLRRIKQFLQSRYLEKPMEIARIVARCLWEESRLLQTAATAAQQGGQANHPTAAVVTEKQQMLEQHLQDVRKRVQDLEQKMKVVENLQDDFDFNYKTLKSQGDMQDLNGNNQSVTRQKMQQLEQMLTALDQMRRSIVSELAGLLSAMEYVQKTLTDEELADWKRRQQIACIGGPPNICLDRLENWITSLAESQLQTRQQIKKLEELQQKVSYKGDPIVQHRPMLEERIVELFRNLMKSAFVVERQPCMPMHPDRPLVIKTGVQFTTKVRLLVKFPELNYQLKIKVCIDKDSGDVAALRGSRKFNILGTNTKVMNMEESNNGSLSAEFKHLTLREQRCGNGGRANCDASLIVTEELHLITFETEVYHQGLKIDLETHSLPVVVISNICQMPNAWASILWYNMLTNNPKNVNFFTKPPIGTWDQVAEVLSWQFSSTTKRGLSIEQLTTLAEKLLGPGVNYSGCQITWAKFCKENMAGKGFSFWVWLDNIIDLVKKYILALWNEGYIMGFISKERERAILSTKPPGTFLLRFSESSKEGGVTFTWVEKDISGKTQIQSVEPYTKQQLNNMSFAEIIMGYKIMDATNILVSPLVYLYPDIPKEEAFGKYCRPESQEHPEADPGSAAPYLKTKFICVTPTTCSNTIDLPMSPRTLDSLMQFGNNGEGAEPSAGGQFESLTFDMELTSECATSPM
# Method in brief: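 Cis-factorial format: endogenous transcription factors in HepG2 drive transfected reporter units. After 24 h treatment, reporter RNA was reverse-transcribed, amplified, FAM-labelled and HpaI-digested before CE analysis; activity scored in both directions against DMSO.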
# [7] = ATG_TA_CIS: Attagene CIS-FACTORIAL HepG2 Assay for human TA Basal Promoter (AID 2282964); conditions: HepG2 Attagene CIS-factorial TA basal promoter reporter; actives raise or lower the signal
# Method in brief: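 Background internal-marker endpoint from a 52-component HepG2 cis-reporter panel. Cells treated 24 h; reporter transcripts quantified via RT-PCR and CE fluorescence against DMSO baseline.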
# [8] = ATG_TCF_b_cat_CIS: Attagene CIS-FACTORIAL HepG2 Assay for human T-Cell-Factor with beta-catenin (TCF/b-cat) (AID 2282965); conditions: HepG2 TCF/beta-catenin cis-reporter transcription, actives raise or lower the signal
# Method in brief: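 Endogenous transcription factor activity is captured through cis-promoter reporter constructs transiently introduced into human HepG2 liver cells. Induced reporter mRNA is measured after 24 h and fitted bidirectionally relative to DMSO.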
# [9] = ATG_TAL_CIS: Attagene CIS-FACTORIAL HepG2 Assay for human TAL Basal Promoter (AID 2282966); conditions: HepG2 Attagene cis-factorial TAL promoter reporter; actives raise or lower the signal;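 further: background control endpoint measuring basal TAL promoter reporter mRNA not a specific factor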
# Method in brief: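 Endogenous transcription-factor activity is sensed in HepG2 cells through transfected cis-promoter reporter constructs. After 24 h dosing, reporter transcripts are quantified by RT-PCR and capillary electrophoresis. Gain or loss of signal is fitted relative to DMSO.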
# [10] = ATG_TGFb_CIS: Attagene CIS-FACTORIAL HepG2 Assay for human Transforming Growth Factor (TGF) (AID 2282967); conditions: HepG2 Attagene CIS TGFb reporter, mRNA transcription; actives raise or lower the signal
# Method in brief: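 Liver HepG2 line, cis-factorial reporter panel, 24 h dosing. Quantitation: RT-PCR products labeled with 6-FAM, cut with HpaI, resolved by capillary electrophoresis; DMSO-referenced bidirectional analysis.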
# [11] = ATG_VDRE_CIS: Attagene CIS-FACTORIAL HepG2 Assay for human Vitamin D Receptor Element (VDRE) (AID 2282968); conditions: HepG2 VDRE cis-reporter transcription, actives raise or lower the signal
# Method in brief: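 Measures endogenous factor activity through cis-element-driven reporter transcripts in transiently transfected HepG2. Cells are treated 24 h; reporter mRNA is quantified by RT-PCR and capillary electrophoresis; fitting is bidirectional.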
# [12] = target: Nuclear receptor subfamily 1 group I member 3 (Homo sapiens) (UniProt Q14994); assay: ATG_CAR_TRANS: Attagene TRANS-FACTORIAL HepG2 Assay for human Constitutive Androstane Receptor (CAR) (AID 2282969; active means hit-call score of the fitted dose curve at least 0.9, where 1 is the maximum;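 further: activators raise reporter mRNA above DMSO so AC50 marks induction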); conditions: HepG2 Attagene TRANS-FACTORIAL CAR reporter
# Nuclear receptor subfamily 1 group I member 3 (Homo sapiens), sequence (Q14994 whole entry, looked up, the tested form may be a part): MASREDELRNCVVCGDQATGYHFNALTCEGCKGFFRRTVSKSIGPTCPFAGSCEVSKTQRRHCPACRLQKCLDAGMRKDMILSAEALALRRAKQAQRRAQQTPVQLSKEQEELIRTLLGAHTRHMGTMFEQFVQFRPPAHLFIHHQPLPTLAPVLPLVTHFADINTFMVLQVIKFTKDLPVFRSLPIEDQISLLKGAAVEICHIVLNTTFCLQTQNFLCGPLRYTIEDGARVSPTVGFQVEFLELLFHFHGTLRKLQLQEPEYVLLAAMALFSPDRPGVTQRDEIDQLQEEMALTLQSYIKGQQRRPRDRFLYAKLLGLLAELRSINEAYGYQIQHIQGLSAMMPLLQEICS
# Method in brief: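 Signal is reporter mRNA induction relative to DMSO, measured 24 h after dosing by RT-PCR with fluorescent primer extension and capillary electrophoresis. Human HepG2 liver cells carried transiently transfected chimeric NR-Gal4/GAL4-UAS reporter constructs.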
# [13] = target: X-box-binding protein 1 (Homo sapiens) (UniProt P17861); assay: ATG_Xbp1_CIS: Attagene CIS-FACTORIAL HepG2 Assay for human X-box Binding Protein 1 (XBP1) (AID 2282972); conditions: HepG2 XBP1 cis-element reporter, Attagene multiplex; actives raise or lower the signal
# X-box-binding protein 1 (Homo sapiens), sequence (P17861 whole entry, looked up, the tested form may be a part): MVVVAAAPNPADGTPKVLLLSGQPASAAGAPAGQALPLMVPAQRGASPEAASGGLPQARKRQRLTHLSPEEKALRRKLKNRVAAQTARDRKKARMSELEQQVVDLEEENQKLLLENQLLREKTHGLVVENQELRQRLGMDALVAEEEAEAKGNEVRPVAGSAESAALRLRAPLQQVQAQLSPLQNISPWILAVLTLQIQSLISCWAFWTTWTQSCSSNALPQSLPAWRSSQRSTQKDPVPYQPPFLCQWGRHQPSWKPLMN
# Method in brief: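 Read-out: fluorescent reporter mRNA fragments resolved by capillary electrophoresis after RT-PCR. Human HepG2 liver cells carried transfected cis-promoter reporter units and were exposed to chemicals for 24 hours. Gain or loss of signal fitted relative to DMSO baseline.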
# [14] = ATG_PPRE_CIS: Attagene CIS-FACTORIAL HepG2 Assay for human Peroxisome Proliferator-activated Response Element (PPRE) (AID 2282958); conditions: HepG2 PPRE cis-element reporter, Attagene transcription factor profiling; actives raise or lower the signal
# Method in brief: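 HepG2 cells are transiently transfected with multiplexed cis-promoter reporter units to report endogenous PPAR activity. After 24 h dosing, reporter mRNA is read by RT-PCR and capillary electrophoresis. Fitting is bidirectional against DMSO.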
# [15] = ATG_RORE_CIS: Attagene CIS-FACTORIAL HepG2 Assay for human RAR-related Orphan Receptor Element (RORE) (AID 2282959); conditions: HepG2 Attagene cis-factorial RORE reporter, mRNA; actives raise or lower the signal
# Method in brief: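 HepG2 cells carrying transiently transfected cis-regulated reporter units; RORE-driven reporter mRNA quantified 24 h post-dosing by RT-PCR, 6-FAM primer extension, HpaI digestion and capillary electrophoresis. Bidirectional fit versus DMSO.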
# [16] = ATG_M_19_TRANS: Attagene TRANS-FACTORIAL HepG2 Assay for M19 Transcription Factor (Internal Marker) (AID 2282974; active means hit-call score of the fitted dose curve at least 0.9, where 1 is the maximum); conditions: HepG2 Attagene TRANS-FACTORIAL M19 internal marker reporter
# Method in brief: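 HepG2 transiently transfected with GAL4-UAS multiplex reporter constructs, exposed 24 h; reporter RNA quantified by RT-PCR, 6-FAM labeling, HpaI digestion and capillary electrophoresis; internal background marker fitted upward versus DMSO.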
structure (smiles),measurement,setting,value
O=CCc1ccccc1,outcome,[1],inactive
same,AC50,[2],9.42 µM (active)
same,outcome,[3],inactive
same,outcome,[4],inactive
same,outcome,[5],inactive
same,outcome,[6],inactive
same,outcome,[7],inactive
same,outcome,[8],inactive
same,outcome,[9],inactive
same,outcome,[10],inactive
same,outcome,[11],inactive
same,outcome,[12],inactive
same,outcome,[13],inactive
CCOC(=O)COC(=O)c1cc(Oc2ccc(C(F)(F)F)cc2Cl)ccc1[N+](=O)[O-],outcome,[1],inactive
same,AC50,[14],12.4 µM (active)
same,AC50,[15],34.3 µM (active)
same,outcome,[3],inactive
same,outcome,[4],inactive
same,outcome,[5],inactive
same,outcome,[6],inactive
same,outcome,[7],inactive
same,outcome,[8],inactive
same,outcome,[9],inactive
same,AC50,[10],144 µM (active)
same,AC50,[11],33.5 µM (active)
same,outcome,[12],inactive
same,outcome,[13],inactive
same,outcome,[16],inactive
CCCOC(=O)c1c(Cl)c(Cl)c(Cl)c(Cl)c1C(=O)OCCC,outcome,[1],inactive
same,AC50,[2],1.64 µM (active)
same,outcome,[3],inactive
same,AC50,[4],67.1 µM (active)
same,AC50,[5],100 µM (active)
same,outcome,[6],inactive
same,outcome,[7],inactive
same,outcome,[8],inactive
same,outcome,[9],inactive
same,outcome,[10],inactive
same,outcome,[11],inactive
same,outcome,[12],inactive
same,AC50,[13],130 µM (active)
same,outcome,[16],inactive
COc1cccc(OC)c1O,outcome,[1],inactive
same,outcome,[14],inactive
same,outcome,[15],inactive
same,outcome,[3],inactive
same,outcome,[4],inactive
same,outcome,[5],inactive
same,outcome,[6],inactive
same,outcome,[7],inactive
same,outcome,[8],inactive
same,outcome,[9],inactive
same,outcome,[10],inactive
same,outcome,[11],inactive
same,outcome,[12],inactive
same,outcome,[13],inactive
